# Reference: PubChem BioAssay (NCI)
# The panel holds about 83,000 compounds, 20% with a hit somewhere; the sample as a whole holds those more often.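 Cells were grown in 96-well plates and exposed to the test compound at a single concentration for 48 hours; results are reported as percent growth, with values below 10 considered active.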 Values without a mark were called inactive. Calls of active or inactive are those of the source.
# Tested on: HL-60(TB) leukemia
# Test: NCI-60 one-dose screen, 48 h (100 = growth as untreated, 0 = no growth, -100 = all killed)
# Details: 10 µM unless noted
row,SMILES,growth
1,Nc1c(C(=O)Nc2cccc([N+](=O)[O-])c2)sc2nc3c(cc12)C(O)CCC3 (stereo not given),9.71% (active)
2,CCCCCCC(C)(O)c1ccccc1 (stereo not given),94.6%
3,NC(=O)c1cccc(-c2cc(C(N)=O)ccc2Cl)c1,-22.7% (active)
4,Cc1ccc(-c2cnc3sc(C(=O)NCCc4ccccc4)c(C)n23)cc1,97.9%
5,Cc1[nH]c(-c2cc(N)ccc2Cl)c2c1C(=O)CCCC2,-14.4% (active)
6,CC1(O)CCCCC1O (stereo not given),107%
7,N/C(=N\C(N)=N\c1nc2ccccc2s1)c1ccnc(Cl)c1,1.2% (active)
8,Clc1ccc(-n2ncc3c(NCCCN4CCOCC4)ncnc32)cc1,86%
9,CC(=O)c1c[nH]c2ccc(-c3ccnc(Nc4ccc(NC(=O)c5cccc(F)c5)c(CN5CCOCC5)c4)n3)cc12,-24.8% (active)
10,CC(CC(CCC(=O)O)(c1ccccc1)c1ccccc1)N(C)C (stereo not given),109%
11,CCOC(=O)c1c(C)[nH]c2ccc(O)cc12,95.7%
12,CC(=O)N1Cc2ccccc2C(C)Cc2cc(Cl)ccc21 (stereo not given),111%
13,COc1ccc2nc(-c3ccc(Cl)cc3)cc(-c3nnc(SCC(=O)Nc4ccc(C(C)=O)cc4)n3-c3ccccc3)c2c1,99.3%
14,C[C@H]1C=C(C[C@@H](O)CCCCCCCCCC[C@@H](O)[C@H]2CCC(=O)O2)C(=O)O1,102%
15,S=c1[nH]nc(-c2cc3ccc2CCc2ccc(cc2)CC3)n1-c1ccccc1,89.7%
16,Cc1cccc(/C=C2\N=C(c3ccccc3)N(c3ccc(S(N)(=O)=O)cc3)C2=O)c1,92.7%
17,O=C(Nc1cc(Cl)cc2c1-c1ccc(Cl)cc1C2O)C(Cl)Cl (stereo not given),76.2%
18,Cc1cc(=O)[nH]c(N/N=C/c2ccccc2O)n1,71.3%
19,Nc1ncc(-c2ccc3ncnc(N4CCc5cc(F)c(Cl)cc54)c3c2)cn1,56.5%
20,CC(C)(C)[Si](C)(C)OCC1OC(n2cnc3c(N)ncnc32)CC1OS(C)(=O)=O (stereo not given),104%

row,SMILES,growth
1,COc1cc(/C=C/C(=O)c2cccc(-n3cc(-c4ccc(Cl)cc4)[nH]c3=O)c2)ccc1O,-19.9% (active)
2,Cc1cn(-c2cccc(NC(=O)c3ccc(C)c(Nc4nccc(-c5cccnc5)n4)c3)c2)cn1,10.4%
3,C/C(CC(=O)NNc1ccc([N+](=O)[O-])cc1)=N\Nc1ccc([N+](=O)[O-])cc1,28.8%
4,Cc1ccc2c(c1)ncn2-c1ncnc2c1CC(C)c1ccccc1N2C (stereo not given),-36.2% (active)
5,CCOC(=O)C1CCNC(=O)C1=O (stereo not given),86%
6,OC(c1cccc(C(F)(F)F)c1)c1cnccc1NC1CCCCCC1 (stereo not given),-30.7% (active)
7,Cc1cccc([N+](=O)[O-])c1I,143%
8,Oc1ccc(CN2CCC(N3CCOCC3)CC2)c2cccnc12,34.4%
9,COc1ccc(/C=C/C(=O)c2c(O)c(C)c(O)c3c2OC2=CC(O)=C(C(C)=O)C(=O)[C@]23C)cc1,-34.6% (active)
10,NNc1ncccn1,103%
11,CC(=O)Nc1ccc(CC#N)cc1Br,123%
12,CC1CCC(n2cnc3c(Cl)ncnc32)O1 (stereo not given),112%
13,O=C(Nc1cn[nH]c1-c1nc2ccc(CN3CCOCC3)cc2[nH]1)NC1CC1,-27.1% (active)
14,Nc1nnc(C(=O)c2cnc3n(c2=O)CCCCC3)s1,110%
15,O=C(COc1cccc(/C=C2\CSc3ccccc3C2=O)c1)Nc1nccs1,-76.3% (active)
16,Cc1ccccc1-n1nnc(C(=O)Nc2ccc(-c3ccccc3)cn2)c1C,28.8% [50 µM]
17,CCN(CC)CCC(CNc1ccnc2cc(Cl)ccc12)c1ccc(Cl)cc1 (stereo not given),-53.9% (active)
18,O=C(O)CCC/C=C\C[C@H]1C=CC(=O)/C1=C/C[C@@H](O)CCc1cccc(C(F)(F)F)c1,-11.7% (active)
19,Brc1ccc(-c2cn3ccnc3c(-c3ccc(Br)cc3)n2)cc1,30.2%
20,CNC(=O)c1cc(Oc2ccc(NC(=O)Nc3ccc(Cl)c(SC)c3)c(F)c2)ccn1,45.5%
